# In PubChem BioAssay AID641 (Vanderbilt High Throughput Screening Facility, 2007):
# In all, about 58,000 compounds went through this assay and about 3,400 (5.9%) were called active.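 Rule for the calls: active = luminescence count or its row- and column-corrected plate score outside the 99.7% band of the plate's sample wells, on either side; inactive = the rest.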 For the sample, actives were picked, then their nearest neighbours and some compounds at random.
# Target: D(1A) dopamine receptor (Homo sapiens) (UniProt P21728)
# Test: D1 CRE-luciferase signal change, two-sided – cell-based, HEK293 D1, dopamine EC30, D1 allosteric modulator project, primary screen (AID 641)
# Details: dopamine EC30 potentiation, at 10 µM, actives deviate in either direction
# D(1A) dopamine receptor (Homo sapiens), sequence (P21728 whole entry, looked up): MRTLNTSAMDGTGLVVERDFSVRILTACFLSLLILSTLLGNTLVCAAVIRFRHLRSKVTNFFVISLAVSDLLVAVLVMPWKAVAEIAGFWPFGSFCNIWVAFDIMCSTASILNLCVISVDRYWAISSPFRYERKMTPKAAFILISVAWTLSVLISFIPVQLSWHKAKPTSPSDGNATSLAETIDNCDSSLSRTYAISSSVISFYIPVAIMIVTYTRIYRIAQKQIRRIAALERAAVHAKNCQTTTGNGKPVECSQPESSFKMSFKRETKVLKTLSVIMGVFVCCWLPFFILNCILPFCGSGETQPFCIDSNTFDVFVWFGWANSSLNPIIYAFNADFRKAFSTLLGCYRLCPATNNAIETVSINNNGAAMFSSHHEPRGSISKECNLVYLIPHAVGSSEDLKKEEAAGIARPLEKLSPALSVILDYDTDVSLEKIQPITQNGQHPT
row,SMILES,B-score
1,CCOc1cc(-c2noc(CCC(=O)N3CCOCC3)n2)ccc1OC,13.7 (active)
2,COc1ccc(CCNS(=O)(=O)c2ccc(F)cc2)cc1OC,3.09 (inactive)
3,CCOc1ccccc1Oc1cn[nH]c1-c1ccc(OC)cc1O,-0.51 (inactive)
4,COCCn1nnnc1CN1CCC(NC(=O)Nc2cccc(OC)c2)CC1,-0.857 (inactive)
5,Cc1ccc(C(c2sc3nc(C)nn3c2O)N2CCN(c3ccc(F)cc3)CC2)cc1 (stereo not given),-1.2 (inactive)
6,O=C(Nc1cccnc1)c1noc2c1CCCCC2,-2.9 (active)
7,Cc1cc(C)c2c(n1)nn1c(N3CCN(c4cccc(Cl)c4)CC3)cc(C)nc21,-0.0327 (inactive)
8,CN1CCN(c2ccc(NC(=O)COc3ccc(Cl)cc3Cl)cc2)CC1,-5.29 (active)
9,CC(=O)NCCc1ccc(S(=O)(=O)N(C)C2CCS(=O)(=O)C2)cc1 (stereo not given),1.13 (inactive)
10,Cn1c(=O)[nH]c(=O)c2c1nc(N1CCCCCC1)n2CC(=O)c1ccccc1,0.0681 (inactive)
11,C1=C(CCNc2ncnc3c2cnn3-c2ccccc2)CCCC1,-1.37 (inactive)
12,Nc1c(C(=O)NCc2ccccc2)nnn1Cc1cccc(Cl)c1,0.392 (inactive)
13,N#CCCN1CCN(S(=O)(=O)c2ccc(S(=O)(=O)NC3CC3)cc2)CC1,-0.0246 (inactive)
14,CCOc1ccccc1N(CC(=O)Nc1ccccc1C(=O)OC)S(C)(=O)=O,0.461 (inactive)
15,CCOC(=O)N1CCC(NC(=O)COc2cc(=O)n(C)c3ccccc23)CC1,0.112 (inactive)
16,Cn1nc(-c2ccc(Cl)cc2)c2cc(C(=O)NCc3ccco3)sc21,-0.605 (inactive)
17,N#CC1=C(N)Oc2cc(O)ccc2C1C1CCCCC1 (stereo not given),-0.438 (inactive)
18,CNC(=O)CSc1nnc(CCc2ccccc2)n1-c1ccccc1,0.762 (inactive)
19,O=C(NCc1ccco1)c1cnn2c(C(F)(F)F)cc(-c3ccco3)nc12,4.37 (active)
20,O=C(c1ccco1)N1CCN(C(=O)C2CC(c3ccc(F)cc3)=NO2)CC1 (stereo not given),-0.404 (inactive)
21,CCOC(=O)N1CCN(CC(=O)c2ccc3c(c2)CCN3)CC1,-0.515 (inactive)
22,O=C(NCCN1CCOCC1)c1ccc2c(c1)ncn2C1CCCC1,-0.956 (inactive)

row,SMILES,B-score
1,Cc1nonc1NC(=O)c1ccccc1Br,-0.0424 (inactive)
2,O=C(CCCCn1c(=O)[nH]c2ccccc2c1=O)NCc1ccc2c(c1)OCO2,0.766 (inactive)
3,CCC(=O)NC(=Nc1nc2ccccc2s1)NC(=O)CC,11.5 (active)
4,COc1cccc(C2/C(=C(/O)c3ccncc3)C(=O)C(=O)N2CCCN(C)C)c1 (stereo not given),-3.02 (active)
5,N#C/C(=C1\CCCN1)c1nc(-c2ccccc2)cs1,-1.24 (inactive)
6,CCCc1nc(SCC(=O)Nc2ccccc2OC)c2c(=O)n(C)c(=O)n(C)c2n1,1.18 (inactive)
7,CC(C)(CNCC(O)c1ccccc1)N1CCOCC1 (stereo not given),0.153 (inactive)
8,COc1ccc(CCNC(=O)CCCCn2c(=O)[nH]c3ccccc3c2=O)cc1OC,0.358 (inactive)
9,CCCn1c(C(O)c2ccc(OCC)cc2)nc2ccccc21 (stereo not given),-0.886 (inactive)
10,C=CCNC(=O)C1CC=CCC1C(=O)O (stereo not given),0.00169 (inactive)
11,CCOc1ccccc1NC(=O)C1CCN(S(=O)(=O)c2c(C)nn(C)c2C)CC1,-0.536 (inactive)
12,O=C(Cn1cnc2c(cnn2-c2ccc(F)cc2)c1=O)NCCc1ccccc1,-0.343 (inactive)
13,O=C(OCc1ccccc1F)c1ccc2c(c1)OCCO2,0.452 (inactive)
14,COc1ccc2c(Cl)c(-c3nnco3)sc2c1,-2.33 (inactive)
15,CCOc1ccc2[nH]c(=O)c(CN(Cc3nnnn3CCc3ccccc3)CC3CCCO3)cc2c1 (stereo not given),1.9 (inactive)
16,Cc1ccc(-n2nc3c(c2NC(=O)CCC2CCCCC2)CS(=O)C3)cc1 (stereo not given),-0.56 (inactive)
17,Cc1onc(-c2ccccc2)c1C(=O)Nc1ccccc1C#N,-4.73 (active)
18,COc1ccc(C2/C(=C(/O)c3ccccc3)C(=O)C(=O)N2c2ncccn2)cc1OC (stereo not given),-0.0203 (inactive)
19,COC(=O)c1ccc(CSc2nc3ccccc3c(=O)n2-c2cccc(OC)c2)o1,2.88 (inactive)
20,CCC(C)NC(=O)N[C@@H](CCSC)C(=O)O (stereo not given in full),-0.322 (inactive)
21,COc1nc(OC)nc(N(C)CCO)n1,0.849 (inactive)
22,COc1ccccc1Nc1nc(N)nc(CN(C)C2CCCCC2)n1,-0.094 (inactive)

row,SMILES,B-score
1,Cc1sc2c(c1C)c(=O)n(-c1ccccc1)c1nncn21,0.694 (inactive)
2,c1ccc(COc2nsnc2N2CCOCC2)cc1,5.03 (active)
3,c1ccc(-c2noc(-c3cccs3)n2)nc1,-6.15 (active)
4,Cc1ccc(-n2ncc3c(=O)[nH]cnc32)c(C)c1,-0.523 (inactive)
5,Cc1c(C(=O)NCC2CCCO2)sc2nc(-c3ccccc3)cn12 (stereo not given),0.33 (inactive)
6,O=C(NCc1ccco1)c1nc(-c2ccccc2)n(-c2ccccc2)n1,-1.33 (inactive)
7,CCOc1ccc(C(=O)Nc2cc(OC)ccc2OC)cc1,0.0877 (inactive)
8,COC(=O)CSC1=C(C#N)C(c2ccccc2OC)C(C(=O)OC)C(=O)N1 (stereo not given),0.897 (inactive)
9,CSCCC1NC2(C(=O)Nc3ccc(Cl)cc32)[C@@H]2C(=O)N(C3CCCC3)C(=O)[C@H]12 (stereo not given in full),0.395 (inactive)
10,CC(C[N+](C)(C)C)OC(N)=O (stereo not given),0.394 (inactive)
11,CCCS(=O)(=O)N1CCC(C(=O)NCCc2ccc(OC)c(OC)c2)CC1,1.44 (active)
12,COc1ccccc1N1CCN(Cc2ccc(OC)c3ccccc23)CC1,-0.325 (inactive)
13,O=C(Cn1nc(Cc2cccnc2)c2ccccc2c1=O)NCC1COc2ccccc2O1 (stereo not given),0.362 (inactive)
14,CCOc1cccc(-c2nnc3sc(COc4ccc(OC)cc4)nn23)c1,-0.0728 (inactive)
15,CC(CNC(=O)c1ccc(Br)o1)NC(=O)c1ccc(Br)o1 (stereo not given),-0.012 (inactive)
16,C=CCSc1nc2c(c(=O)[nH]1)C(C(C)C)C(C#N)=C(N)O2 (stereo not given),10.1 (active)
17,COc1cc(NC(=O)N2CCOCC2)cc(OC)c1,4.92 (active)
18,O=C(c1cnn2ccccc12)N1CCc2ccccc21,-0.641 (inactive)
19,O=C(COC(=O)c1ccc2c(c1)OCCO2)NCc1ccccc1,0.524 (inactive)
20,CC(C)n1c(C(O)c2ccccc2)nc2ccccc21 (stereo not given),3.08 (active)
21,CCCCNc1nc2ccccc2nc1NS(=O)(=O)c1cccs1,19.3 (active)
